# High-throughput results (PubChem)
# Nrf2 inh = Nrf2 pathway inhibition. A549 ARE-Fluc reporter, luciferase luminescence, 18-24 h. Potency, µM (series often up to 46 µM), usual class: inhibitors. actives 2.1% (n = 360,000); also: nearly all actives have a fitted effect of over 60% in size
#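 Cells were seeded and rested 2 h, then exposed to compounds for 18-24 h. CellTiter-Fluor was read first as a viability measure. BugLite was added 15 min before the final luminescent read of ARE-luciferase activity in A549 cells.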
# HepG2 tox = kills HepG2 cells in TGF-b inhibitor counter-screen. actives 0.76% (n = 410,000). HepG2 CAGA-GFP viability, ATP luminescence, 18 h. Potency, µM (series often up to 46.1 µM), hits mostly cytotoxic
#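 CellTiter-Glo luminescence gave cytotoxicity after 18 hours at 37 degrees C. The cells were HepG2 CAGA-GFP in 1% FBS DMEM, stimulated with 500 pg/mL TGF-beta after compound addition. %Activity was normalised to no-cell wells (complete cell-killing) and DMSO (no toxicity), and curves were fitted and classified.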
# TGFb inhibitor = inhibitors of TGF-b signaling; HepG2 CAGA-GFP TGF-b/SMAD3 reporter, GFP fluorescence, 18 h; TGF-beta stimulated, 500 pg/mL final; Potency, µM (titrated, usually from 46.1 µM), most hits filed as inhibitors; actives 1.2% (n = 410,000); AID 588855; also: nearly all actives have a fitted effect of over 65% in size
#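 HEPG2 CAGA-GFP, 1000 cells/well; 2 h settle, 37 C; cpd via pin tool; TGF-b 500 pg/mL final; 18 h, 37 C; GFP imaging ex488/em500-530; %Activity normalised to -TGF-b and +DMSO controls; CRC fit, curve class.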
# ATXN2 expr inh = inhibitors of ATXN2 expression; HEK-293 ATXN2-luciferase reporter, luminescence, 24 h; Potency, µM (doses to about 57 µM), actives largely listed as inhibitors; actives 0.72% (n = 360,000); AID 1745845; also: nearly all actives have a fitted effect of over 55% in size
#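 ATXN2-luciferase reporter cells (luciferase flanked by upstream and downstream ATXN2 gene portions) were treated 24 h at 37 °C with compounds at up to 57 uM. SteadyGlo luminescence gave expression; GF-AFC fluorescence gave viability.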
# S2 tox = cell viability loss in ATXN counter-screen; S2 cells (HEK-293 line with an ATXN2-luciferase reporter) viability, CellTiter-Fluor protease fluorescence, 24 h; Potency, µM (top dose mostly 56.7 µM), most hits filed as cytotoxic; actives 0.49% (n = 400,000); also: nearly all actives have a fitted effect of over 40% in size
# A549 viability = A549 cytotoxicity, counter-screen for Nrf2 inhibitors; A549 ARE-Fluc cells, CellTiter-Fluor viability, 18-24 h; Potency, µM (highest dose often 46 µM), most hits filed as inhibitors; actives 0.16% (n = 390,000)
#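 A549 ARE-Fluc cells in 5% FBS OPTI-MEM, 5000 cells/well, rested 2 h then exposed to compounds in concentration-response for 18-24 h at 37 °C. Viability by CellTiter-Fluor fluorescence (Ex 405/Em 525) after 30 min; luciferase luminescence (BugLite, 15 min, RT) read afterwards.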
# Hits are given with their value; 0 = inactive; ? = inconclusive; - = no result given; ! = not active in a repeat. This is a sample that favours compounds with a hit; in the whole collection about 3.8% have one here. Calls follow the shape of the dose curve; as a rule, active = well fitted curve in the direction sought with a large enough effect; inconclusive = small, poorly fitted or top-dose-only effect, or another doubt; inactive = no such curve, though single readings can be large; an effect the other way counts as inactive or inconclusive.
SMILES,Nrf2 inh,HepG2 tox,TGFb inhibitor,ATXN2 expr inh,S2 tox,A549 viability
CCc1ccc(S(=O)(=O)/N=C2\C=C(NS(=O)(=O)c3ccccc3)C(=O)c3ccccc32)cc1,?,0,?,0,?,0
Cc1cccc(-c2nc(S(=O)(=O)c3ccccc3)c(N3CCN(c4ccccc4)CC3)o2)c1,0,0,0,-,-,0
[2H]C(CCOS(N)(=O)=O)c1ccc(C(C)(C)C)cc1 (centres undefined),5.2µM,0,?,0,0,0
N#Cc1c(C(F)(F)F)cc(-c2ccc(Cl)cc2)[nH]c1=O,16µM,0,?,0,0,0
Cc1nc([N+](=O)[O-])cn1CC(O)c1ccc2c(c1)OCCO2 (centres undefined),-,0,0,-,-,-
C/C(=N\NC(=O)c1ccccc1Cl)c1ccccn1,?,0,?,-,?,?
COc1cc(Cl)c(C)cc1NC(c1ccccc1)c1nnc(-c2ccccc2Cl)o1 (centres undefined),0,0,18µM,-,-,0
COC(=O)c1cccc(NC(=O)/C=C/c2cccc([N+](=O)[O-])c2)c1,-,0,0,0,0,0
N#Cc1ccc(-c2cccnc2)nc1SCc1ccc(Cl)c(Cl)c1,23µM,0,0,?,0,0
CC(C)c1ccc2c(c1)CCC1C(C)(CN)CCCC21C (centres undefined),0,11µM,?,35µM,-,0
COc1c(CC=C(C)C)cc(C2CC(=O)c3c(O)cc(O)cc3O2)cc1CC=C(C)C (centres undefined),?,16µM,14µM,?,-,0
COc1cc(NC(=O)c2cc(Cl)ccc2Cl)ccc1NC(=O)c1cc2ccccc2o1,?,0,0,31.6µM,-,0
Cc1[nH]nc(-c2ccc(OCc3cnn(-c4ccccc4)c3)cc2O)c1Oc1ccc(F)cc1,-,0,?,0,0,0
COc1ccc(N/C=C2\CCc3ccccc3C2=O)cc1,?,11µM,0,0,0,?
CC(C)c1ccc(C2c3c(-c4ccccc4O)n[nH]c3C(=O)N2Cc2ccncc2)cc1 (centres undefined),?,0,?,0,32µM,0
COc1ccc(-c2csc(NC(=O)c3c(C)noc3C)n2)cc1OC,-,0,0,-,-,-
C[n+]1cn(CC(O)COCc2ccccc2)c2ccccc21 (centres undefined),0,0,0,0,0,0
O=C(CSc1nccn1-c1ccc(F)cc1)Nc1ccc(OC(F)(F)F)cc1,-,0,0,-,-,0
COc1ccc(C(=O)Nc2nc(-c3ccccn3)cs2)cc1S(=O)(=O)N1CCOCC1,16µM,0,0,-,0,0
CC(C)C[C@H](NC(=O)c1[nH]cnc1C(=O)N[C@H](C)c1ccccc1)C(=O)OC(C)(C)C,?,15.8µM,?,?,-,0
CCCCN(CC)CCNC(=O)c1cc2c(-c3ccc(Cl)cc3)nn(C)c2s1,?,20µM!,?,?,-,?
O=C(Nc1cccc(Br)c1)Nc1nc2c(s1)CCCCCC2,-,0,11µM,0,?,0
CCOC(=O)c1cc(-c2ccc(OC)cc2)n(CCC(=O)Nc2cccc(C(C)=O)c2)c1C,-,0,0,-,-,0
CCN(C(=O)CN1CCCC(C)C1)c1c(N)n(Cc2ccccc2)c(=O)[nH]c1=O (centres undefined),0,0,0,0,0,0
CCOc1ccccc1N=NC1C(=O)N(C(N)=S)N=C1C (centres undefined),0,0,0,?,0,0
SMILES,Nrf2 inh,HepG2 tox,TGFb inhibitor,ATXN2 expr inh,S2 tox,A549 viability
Cc1ccc2c(c1)cc1c(=O)n(Cc3cccc(Cl)c3)nc(C)n12,0,0,0,0,0,0
CCN1C[C@@H]2[C@@H]3C(=O)N(C)C(=O)[C@@H]3[C@](CC)(C1=O)N2C(=O)c1ccc(C(C)(C)C)cc1,0,0,0,0,0,0
CCN(CC)C(=O)CSc1nc(N)c(C#N)c(-c2cccs2)c1C#N,0,0,0,0,0,0
Cc1nc2ccccc2n1S(=O)(=O)c1cc(C(=O)O)ccc1Cl,0,0,0,-,0,0
CCC(Sc1nncn2c1cc1occc12)C(=O)Nc1ccc(C)c(Cl)c1 (centres undefined),?,0,?,-,-,0
COC(=O)c1ccc(-c2ccc([C@H]3[C@H]4C=CC[C@@H](C)[C@@H]4C(=O)N3Cc3ccccc3)c(F)c2)cc1,23µM,0,?,0,0,0
CN(C)CCCN(C(=O)c1ccc2ccccc2c1)c1nc2cc3c(cc2s1)OCO3,0,0,0,25µM,32µM,0
CC1=C(C(=O)OCC2CCCCC2)C(c2cccc(F)c2F)CC(=O)N1 (centres undefined),0,0,?,0,0,0
Nc1nc(SCc2ccc(Cl)cc2Cl)nc2nc3c(cc12)CCCC3,23µM,0,?,?,?,0
COc1cccc(NC(=O)C2(C)CCN2C(=O)CCc2ccc(Cl)cc2Cl)c1 (centres undefined),-,0,0,0,0,-
COc1cc(/C=N/N=C(/N)c2nonc2N)cc(Br)c1OCc1cccc(C)c1,20.6µM,0,?,0,0,0
CC(N=C1CC(C)(C)CC(=O)/C1=C(/O)CCCN1C(=O)c2ccccc2C1=O)C(=O)O (centres undefined),0,0,0,0,0,0
O=C(/C=C/c1ccncc1)c1ccc(NC(=O)c2ccccc2F)cc1,?,5µM,13µM,0,?,0
Cc1cccc(NC(=S)N/N=C/c2ccc([N+](=O)[O-])s2)c1,11µM,6.3µM,7.1µM,20µM,-,?
S=C(NCc1ccco1)N1CCN(c2cccc(Cl)c2)CC1,15µM,0,?,0,0,0
CCc1nc2c(OCc3ccc(Cl)cc3Cl)cccn2c1N(C)C(=O)C1CC1,-,0,?,?,18µM,-
CCN(CC)c1ccc(N=Nc2nn(C)c(C)c2[N+](=O)[O-])cc1,?,0,0,0,13µM,21µM
OCCNc1nc(N2CCCCC2)nc2ccccc12,0,0,0,0,0,0
CC(C)CCCC(C)NCCC(C)C (centres undefined),-,-,-,0,0,-
OC(COCC(F)(F)C(F)(F)C(F)(F)C(F)F)Cn1c2ccccc2c2ccccc21 (centres undefined),?,17.8µM,?,?,?,?
Cc1ccc(-c2cc(C(=O)NNC(=O)c3csc(N4CCOCC4)n3)c3ccccc3n2)cc1,21µM,0,0,-,?,0
COc1ccc(C(=O)Oc2c(CN3CCOCC3)cc(Cl)c3cccnc23)cc1,0,7.94µM,10µM,?,?,0
COc1ccc(-c2ccc(CCC(=O)O)n2CC(=O)Nc2ccccc2C)cc1,0,0,0,0,0,0
CCOC(=O)C1=C(C)c2ccccc2N(S(=O)(=O)C(F)(F)F)C1C(=O)OCC (centres undefined),0,0,0,0,0,0
